Assay [1] in a line: qHTS profiling for inhibitors of Plasmodium falciparum proliferation (AID 504749). Further: nearly all actives have a fitted effect of over 60% in size.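 On activity, negative = inhibition: 0% = DMSO vehicle and full inhibition = artemisinin control.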 The following applies: P. falciparum in erythrocytes, SYBR Green DNA, 72 h. In outline:
(§1)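 Infected RBCs, 0.3% parasitemia/2.5% Hct final; cpd 72 h, 37 C, 5% CO2; lysis buffer with saponin/triton/SYBR Green I, o/n RT dark; FI 485/535; norm. to artemisinin (0.29 uM) and DMSO.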

Assay [2] has as its system 7G8. The description is as above. As to conditions: P. falciparum in erythrocytes, SYBR Green DNA, 72 h; series mostly up to 28.7 µM. In outline:
as §1

Assay [3] deals with AA1029. The assay is described as above. As to conditions: P. falciparum in erythrocytes, SYBR Green DNA, 72 h; series mostly up to 28.7 µM. The method in brief: as §1
Assay [4] concerns AS120. Described as above. As to conditions: P. falciparum in erythrocytes, SYBR Green DNA, 72 h; series mostly up to 28.7 µM. The method in brief: as §1
Assay [5] deals with ATS189. Described as above. As to conditions: P. falciparum in erythrocytes, SYBR Green DNA, 72 h; series mostly up to 28.7 µM. The method in brief:
as §1

The test system of assay [6] is ATS95. Described as above. As to conditions: P. falciparum in erythrocytes, SYBR Green DNA, 72 h; series mostly up to 28.7 µM. In outline: as §1
Assay [7] relates to CP185. The description is as above. As to conditions: P. falciparum in erythrocytes, SYBR Green DNA, 72 h; series mostly up to 28.7 µM. The method in brief: as §1
For assay [8], the system named is CP191. Described as above. The following applies: P. falciparum in erythrocytes, SYBR Green DNA, 72 h; series mostly up to 28.7 µM. In outline:
as §1

Assay [9] concerns 3D7. The assay is described as above. The following applies: P. falciparum in erythrocytes, SYBR Green DNA, 72 h; series mostly up to 28.7 µM. The method in brief: as §1
Assay [10] deals with C2A. The assay is described as above. As to conditions: P. falciparum in erythrocytes, SYBR Green DNA, 72 h; series mostly up to 28.7 µM. In outline:
as §1

Assay [11] relates to CP192. Described as above. The following applies: P. falciparum in erythrocytes, SYBR Green DNA, 72 h; series mostly up to 28.7 µM. The method in brief:
as §1

Where [12] appears, read: at 28.7 µM (top of the series), parasite line A.
Setting [13] is: at 28.7 µM (top of the series), parasite line B.

Inconclusive results are not listed. Unmarked numbers belong to inactive results. Active and inactive are the calls of the source. The call rests on the fitted dose curve; in most records, active means well fitted inhibition curve with a large enough effect; inconclusive means small, poorly fitted or top-dose-only effect; inactive means flat fitted curve, though single readings scatter.
Potency means the concentration at half of the fitted maximal effect.

For `CSc1nc2cc(Oc3cccc(Cl)c3Cl)c(Cl)cc2[nH]1`, the Potency in assay [1] (parasite line A) was 3.98 µM (active); in [1] (parasite line B) it was 11.2 µM (active); in assay [2], 8.91 µM (active); in assay [3] it was 11.2 µM (active); in [4], 11.2 µM (active); in [5], 6.31 µM (active). Moreover, the Potency in assay [6] was 8.91 µM (active); in [7] it was 11.2 µM (active); in assay [8] it was 3.98 µM (active).
Consider `COc1ccccc1N1CCN(CCCC(=O)c2ccc(F)cc2)CC1`, for which the figures for the activity, negative = inhibition in [1] (setting [12]) and in assay [1] (setting [13]) were -16.2% and 9.5%, respectively. The Potency entry in assay [9], in assay [3], in assay [4], in [5], in assay [6] and in assay [10] was “inactive” each time. In addition, the Potency entry in assay [7] and in [11] was “inactive” each time.
Consider `CN(C)c1ccc(C(=C2C=CC(=[N+](C)C)C=C2)c2c(O)c(S(=O)(=O)[O-])cc3cc(S(=O)(=O)O)ccc23)cc1`, for which the figures for the activity, negative = inhibition in [1] (setting [12]) and in assay [1] (setting [13]) were -15.9% and -17.8%, respectively. For the same molecule, the Potency result in assay [9], in [3], in assay [4], in assay [5], in [6] and in [10] was “inactive” in each case. The Potency entry in assay [7], in assay [8] and in [11] was “inactive” each time.
For `O=C(CCCN1CCN2CCCC2C1)c1ccc(F)cc1` (stereo unspecified), the activity, negative = inhibition in assay [1] (setting [12]) is 12%; in assay [1] (setting [13]), 7.07%. The Potency entry in assay [9], in assay [4], in [10], in assay [7], in assay [8] and in [11] was “inactive” throughout.
Turning to `CCOc1cc(-c2nccc3cc(OC)c(OC)cc23)cc(OCC)c1OCC`, the Potency was 8.91 µM (active) in assay [1] (parasite line A), 11.2 µM (active) in assay [1] (parasite line B), 11.2 µM (active) in assay [2] and 11.2 µM (active) in [8]. The Potency entry in assay [10] was “inactive”.
Consider `Cc1cc(C)c(NC(=O)C[C@H](CC(=O)O)c2cccc3ccccc23)c(C(=O)N2CCC3(CCCC3)CC2)c1`, for which the activity, negative = inhibition in [1] (setting [12]) was 4.74%; in [1] (setting [13]), -1.81%. In addition, the Potency entry in assay [9], in [3], in [4], in assay [5], in assay [6] and in assay [10] was “inactive” throughout. Further, the Potency entry in [7], in assay [8] and in assay [11] was “inactive” in each case.
For `C[C@@](Cc1ccc(O)c(O)c1)(NN)C(=O)O`, the activity, negative = inhibition is -19.2% in assay [1] (setting [12]) and -6.85% in assay [1] (setting [13]). Further, the Potency entry in assay [9], in assay [5], in assay [6], in assay [10], in [7] and in [8] was “inactive” each time. Moreover, the Potency result in assay [11] is “inactive”.
On to `C=CCCCCCCCCC(=O)OC`, for which the activity, negative = inhibition in assay [1] (setting [12]) is -4.4%; in [1] (setting [13]), 10.1%. Also, the Potency result in assay [9], in assay [3], in assay [4], in [5], in [6] and in [10] was “inactive” throughout. The Potency entry in [7], in [8] and in [11] was “inactive” throughout.
As for `CC(=O)[C@H]1CC[C@H]2[C@@H]3C=CC4=CC(=O)CC[C@@]4(C)[C@H]3CC[C@]12C`, the activity, negative = inhibition in [1] (at 12.8 µM (top of the series), parasite line A) is 0.59%; in assay [1] (at 12.8 µM (top of the series), parasite line B), -8.1%. For the same molecule, the Potency result in assay [2], in [3], in assay [4], in [5], in assay [6] and in assay [10] was “inactive” throughout. Besides, the Potency result in assay [7], in [8] and in assay [11] was “inactive” throughout.
`C[C@]12CCC(=O)C[C@@H]1CC[C@@H]1[C@@H]2CC[C@]2(C)C=CC[C@@H]12`: the activity, negative = inhibition in assay [1] (setting [12]) is -20.9%; in assay [1] (setting [13]), -5.73%. Besides, the Potency result in [9], in [3], in assay [4], in assay [5], in assay [6] and in assay [10] was “inactive” throughout. The Potency result in assay [7], in assay [8] and in assay [11] was “inactive” each time.
On to `O=[N+]([O-])c1c(Cl)cccc1-c1c[nH]cc1Cl`, for which the values for the activity, negative = inhibition in assay [1] (setting [12]) and in assay [1] (setting [13]) were -12.9% and -18.4%, respectively. Also, the Potency result in assay [9], in assay [3], in assay [4], in assay [5], in [6] and in assay [10] was “inactive” each time. Besides, the Potency result in assay [7], in assay [8] and in [11] was “inactive” each time.
As to `COC(=O)[C@@H](N)CS`, the activity, negative = inhibition in assay [1] (setting [12]) is -8.41%; in [1] (setting [13]) it was 10.4%. Also, the Potency entry in assay [2], in assay [3], in assay [4], in [5], in assay [10] and in assay [7] was “inactive” throughout. The Potency entry in assay [8] and in [11] was “inactive” throughout.
Turning to `CO/N=C(/C(=O)N[C@@H]1C(=O)N2C(C(=O)O)=C(COC(N)=O)CS[C@H]12)c1ccco1`, the activity, negative = inhibition in assay [1] (setting [12]) was 6.01%; in assay [1] (setting [13]), 2.26%. Besides, the Potency result in assay [9], in assay [3], in assay [4], in [5], in assay [6] and in [10] was “inactive” throughout. Further, the Potency result in assay [7], in assay [8] and in assay [11] was “inactive” in each case.
Take `O=C1CCC(c2ccccc2)(C2CCN(Cc3ccccc3)CC2)C(=O)N1` (stereo unspecified): the activity, negative = inhibition in [1] (setting [12]) was 7.2%; in assay [1] (setting [13]) it was 9.21%. Besides, the Potency result in assay [9], in assay [3], in [4], in assay [5], in assay [6] and in assay [10] was “inactive” throughout. Also, the Potency result in [7], in assay [8] and in assay [11] was “inactive” throughout.
Regarding `CN1C(C(=O)Nc2ccccn2)C(=O)c2sc(Cl)cc2S1(=O)=O` (stereo unspecified), the results for the activity, negative = inhibition in assay [1] (setting [12]) and in assay [1] (setting [13]) were 8.71% and -14.1%, respectively. In addition, the Potency result in [9], in [3], in [4], in assay [5], in [6] and in assay [10] was “inactive” each time. Moreover, the Potency entry in assay [7], in [8] and in assay [11] was “inactive” throughout.
Turning to `NC(=O)CC[C@@H]1NC(=O)[C@H](Cc2ccccc2)NC(=O)[C@H](Cc2ccc(O)cc2)NC(=O)[C@@H](N)CSSC[C@@H](C(=O)N2CCC[C@H]2C(=O)N[C@@H](CCCN=C(N)N)C(=O)NCC(N)=O)NC(=O)[C@H](CC(N)=O)NC1=O`, the activity, negative = inhibition in assay [1] (setting [12]) is 1.66%; in assay [1] (setting [13]) it was -0.62%. Besides, the Potency entry in [9], in assay [3], in assay [6], in [10], in [7] and in assay [11] was “inactive” each time.
Turning to `COC(=O)c1ccccc1O`, the activity, negative = inhibition in [1] (setting [12]) was -0.0049%; in assay [1] (setting [13]), 5.19%. Further, the Potency entry in [9], in assay [3], in [4], in assay [5], in assay [6] and in assay [10] was “inactive” in each case. In addition, the Potency entry in [7], in assay [8] and in [11] was “inactive” throughout.
For the molecule `NC(=O)Oc1ccc(Cc2ccccc2)cc1`, the activity, negative = inhibition is 0.685% in [1] (setting [12]) and 4.41% in [1] (setting [13]). In addition, the Potency entry in assay [9], in assay [3], in [4], in [5], in assay [6] and in assay [10] was “inactive” in each case. Moreover, the Potency entry in [7], in assay [8] and in assay [11] was “inactive” throughout.
For the molecule `O=C(OCc1ccccc1)c1ccc(O)cc1`, the activity, negative = inhibition in [1] (setting [12]) is 10.7%; in assay [1] (setting [13]), 11.3%. Also, the Potency entry in assay [9], in [3], in assay [4], in assay [5], in assay [6] and in [10] was “inactive” throughout. Besides, the Potency entry in assay [7], in assay [8] and in assay [11] was “inactive” in each case.
